According to PubChem BioAssay AID2589 (National Center for Advancing Translational Sciences (NCATS), 2010):
The source made the active and inactive calls. Calls follow the shape of the dose curve; as a rule, active = well fitted curve in the direction sought with a large enough effect; inactive = no such curve, though single readings can be large or run the other way.

Each compound was assayed against Lysosomal acid glucosylceramidase (Homo sapiens) (UniProt P04062) (assay: qHTS Assay for Inhibitors and Activators of N370S glucocerebrosidase as a Potential Chaperone Treatment of Gaucher Disease: Chaperone Activity in Non-Gauche Fibroblasts After Multi-day Incubation with Compound). Conditions: Wild-type fibroblasts, GC immunofluorescence, 5-day incubation.
Chain of Lysosomal acid glucosylceramidase (Homo sapiens) (P04062 whole entry, looked up): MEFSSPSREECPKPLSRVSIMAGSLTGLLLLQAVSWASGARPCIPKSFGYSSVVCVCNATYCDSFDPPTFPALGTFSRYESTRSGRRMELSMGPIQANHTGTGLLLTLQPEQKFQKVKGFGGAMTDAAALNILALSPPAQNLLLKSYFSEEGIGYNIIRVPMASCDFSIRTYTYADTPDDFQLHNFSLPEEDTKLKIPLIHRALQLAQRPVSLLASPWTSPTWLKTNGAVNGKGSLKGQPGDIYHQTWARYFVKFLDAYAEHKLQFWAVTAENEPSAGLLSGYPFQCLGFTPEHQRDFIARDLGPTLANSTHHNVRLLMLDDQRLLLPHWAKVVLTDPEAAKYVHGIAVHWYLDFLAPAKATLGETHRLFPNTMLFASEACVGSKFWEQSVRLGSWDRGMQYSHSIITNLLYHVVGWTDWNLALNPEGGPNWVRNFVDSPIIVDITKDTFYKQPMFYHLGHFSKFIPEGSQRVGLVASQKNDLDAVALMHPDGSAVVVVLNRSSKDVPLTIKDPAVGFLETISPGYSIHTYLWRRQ
Excerpt: NIH Chemical Genomics Center [NCGC] NIH Molecular Libraries Probe Production Centers Network [MLPCN] MLPCN Grant: MH086442-01 Assay Submitter (PI): Wei Zheng Glucocerebrosidase (GC) catalyzes the hydrolysis of beta-glucocerebroside to glucose and ceramide in lysosomes. Mutations in the glucocerebrosidase gene result in Gaucher disease, an autosomal recessive lysosomal storage disorder. Many of the mutations encountered in patients with Gaucher disease are missense alterations that may cause misfolding, decreased stability and/or mistrafficking of this lysosomal protein. […] These inhibitors include iminosugar analogs and three non-iminosugar inhibitors identified from a previous HTS of 62,000 compounds with the wild type recombinant enzyme. However, the enhancement of enzyme activity by the chaperone action of an enzyme inhibitor must be balanced against the direct inhibition of the enzyme. An enzyme activator could also function as a chaperone by binding to the enzyme and helping to correct its misfolding and mistrafficking. […] This assay attempts to quantitate translocated glucocerebrosidase protein in patient-derived fibroblasts following extended compound incubation. […]
NCGC Assay Protocol Summary: 1. […] Visualized using a fluorescence microscope and the intensity of fluorescence in the selected areas were calculated. […]
With `O=S(=O)(c1ccc2ccccc2c1)N1CCN(c2nc(-c3cccs3)nc3ccccc23)CC1` the Potency was 1.26 µM (active).
In the case of `S=C(NCCCc1cnc[nH]1)NCCCN(Cc1ccc(Cl)c(Cl)c1)c1ccc(Br)cn1`, the Potency is reported as 0.708 µM (active).
